Source: PubChem BioAssay AID1159580 (chemical genetic matrix, 2015)
Several values for one entry are separate records, joined by “and”; a condition that tells them apart may be missing. Identical values can stand only once. The whole screen tested about 5,500 compounds, of which about 2,000 (36%) were called active. Another 18% or so got no clear call; they are omitted. Rule as the data show it: active = normalized growth mostly below about 0.91 (no sharp cut-off); inconclusive = no clear call, values can overlap the other calls; inactive = mostly above about 0.92. Some of the results follow.

Assay: chemical genetic growth profiling, strain panel (AID 1159580);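 also: tested at 20 µM; growth read once vehicle control cultures reached saturation at 30 °C; 1 = growth at the plate median or of vehicle wells; lower values mean less growth of the strain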
Conditions: S. cerevisiae deletion strains, growth OD

Measured: normalized growth

C[C@@H]1CC(Cl)CC[C@H]1C(=O)OC(C)(C)C (some centres not stated)
inactive: locus YAL013W, strain DEP1, hits give low values 0.987 | locus YAL021C, strain ccr4, hits give low values 1.02 | locus YAL026C, strain drs2, hits give low values 0.973 | locus YAL030W, strain snc1, hits give low values 0.982 | locus YBL061C, strain skt5, hits give low values 0.983 | locus YBR009C, strain hhf1, hits give low values 0.948 | locus YBR021W, strain FUR4, hits give low values 0.976 | locus YBR023C, strain chs3, hits give low values 0.98 | locus YBR171W, strain sec66, hits give low values 0.979 | locus YBR229C, strain ROT2, hits give low values 0.992 | locus YBR231C, strain swc5, hits give low values 0.986 | locus YBR279W, strain paf1, hits give low values 0.993 | locus YCL011C, strain gbp2, hits give low values 0.979 | locus YCL016C, strain dcc1, hits give low values 0.98 | locus YCL029C, strain bik1, hits give low values 0.98 | locus YCL061C, strain MRC1, hits give low values 0.983 | locus YCL069W, strain vba3, hits give low values 0.985 | locus YCR088W, strain abp1, hits give low values 0.987 | locus YDL005C, strain med2, hits give low values 0.991 | locus YDL035C, strain GPR1, hits give low values 0.995 | locus YDL040C, strain nat1, hits give low values 0.982 | locus YDL074C, strain BRE1, hits give low values 0.948 | locus YDL101C, strain DUN1, hits give low values 0.985 | locus YDL134C, strain PPH21, hits give low values 0.997 | locus YDL185W, strain tfp1, hits give low values 0.952 | locus YDL192W, strain arf1, hits give low values 0.983 | locus YDR001C, strain nth1, hits give low values 0.976 | locus YDR069C, strain doa4, hits give low values 0.97 | locus YDR101C, strain arx1, hits give low values 0.969 | locus YDR137W, strain rgp1, hits give low values 0.93 | locus YDR150W, strain NUM1, hits give low values 0.984 | locus YDR159W, strain sac3, hits give low values 0.915 | locus YDR162C, strain NBP2, hits give low values 0.992 | locus YDR195W, strain ref2 0.961 | locus YDR297W, strain sur2, hits give low values 0.981 | locus YDR318W, strain mcm21, hits give low values 0.988 | locus YDR334W, strain swr1, hits give low values 0.978 | locus YDR335W, strain msn5, hits give low values 0.981 | locus YDR388W, hits give low values 0.994 | locus YDR392W, strain spt3, hits give low values 0.774 | locus YDR502C, strain sam2, hits give low values 0.992 | locus YEL003W, strain gim4, hits give low values 0.976 | locus YEL037C, strain rad23, hits give low values 0.983 | locus YEL061C, strain CIN8 (second series), hits give low values 0.984 | locus YEL061C, strain CIN8, hits give low values 0.989 | locus YER015W, strain faa2, hits give low values 0.986 | locus YER016W, strain bim1, hits give low values 0.975 | locus YER110C, hits give low values 0.986 | locus YER111C, strain swi4, hits give low values 0.964 | locus YER155C, strain BEM2 (second series), hits give low values 0.956 | locus YER155C, strain BEM2, hits give low values 0.997 | locus YER167W, strain BCK2, hits give low values 0.993 | locus YFR010W, strain ubp6, hits give low values 0.98 | locus YGL078C, strain dbp3, hits give low values 0.983 | locus YGL086W, strain mad1, hits give low values 1 | locus YGL167C, strain pmr1, hits give low values 0.973 | locus YGL173C, strain kem1, hits give low values 0.968 | locus YGL227W, strain vid30, hits give low values 0.988 | locus YGL240W, strain doc1, hits give low values 0.978 | locus YGL248W, strain PDE1, hits give low values 0.995 | locus YGL253W, strain hxk2, hits give low values 0.969 | locus YGR078C, strain PAC10, hits give low values 0.971 | locus YGR135W, strain pre9, hits give low values 0.988 | locus YGR229C, strain SMI1, hits give low values 0.909 | locus YGR252W, strain gcn5, hits give low values 1.19 | locus YHR013C, strain ard1, hits give low values 0.95 | locus YHR027C, strain rpn1, hits give low values 0.981 | locus YHR030C, strain SLT2, hits give low values 0.982 and 1.01 | locus YHR079C, strain IRE1 (second series), hits give low values 0.985 | locus YHR079C, strain IRE1, hits give low values 1.01 | locus YHR094C, strain hxt1, hits give low values 0.972 | locus YHR129C, strain ARP1, hits give low values 0.985 | locus YHR142W, strain chs7, hits give low values 1.01 | locus YHR200W, strain rpn10, hits give low values 0.997 | locus YIL066C, strain RNR3, hits give low values 0.995 | locus YIL073C, strain SPO22, hits give low values 0.96 | locus YIL125W, strain kgd1, hits give low values 0.987 | locus YIR030C, strain dcg1, hits give low values 0.993 | locus YJL092W, strain hpr5, hits give low values 0.984 | locus YJL095W, strain BCK1 (second series), hits give low values 0.984 | locus YJL095W, strain BCK1, hits give low values 1 and 1.01 | locus YJL115W, strain asf1, hits give low values 0.993 | locus YJL129C, strain trk1, hits give low values 0.975 | locus YJL134W, strain LCB3, hits give low values 0.99 | locus YJL154C, strain vps35, hits give low values 0.98 | locus YJL164C, strain tpk1, hits give low values 1 | locus YJL166W, strain qcr8, hits give low values 0.986 | locus YJL168C, strain set2, hits give low values 0.979 | locus YJL187C, strain SWE1 (second series), hits give low values 0.975 | locus YJL187C, strain SWE1, hits give low values 0.986 | locus YJR043C, strain POL32, hits give low values 0.977 | locus YJR066W, strain TOR1, hits give low values 0.939
